AMA1 RON2 block: disrupts binding of P. falciparum AMA1 to RON2. Potency, µM (titrated, usually from 58.2 µM), without a hit: at the top dose activity change, negative = inhibition, most hits filed as inhibitors. AID 720542. AlphaScreen AMA1-biotinylated RON2 peptide binding. 360,000 compounds, 0.2% hits;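 further: potency means the concentration at half of the fitted maximal effect; 0% = vehicle wells and -100% = peptide control; nearly all actives have a fitted effect of over 45% in size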
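AMA1 (3D7) with his tag at 25 nM final met compounds first, then biotinylated RON2 peptide at 25 nM; detection used donor plus acceptor beads, 10 µg/mL apiece, read by AlphaScreen after 30 min at room temperature.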
Shiga toxin inh: blocks Shiga toxin action in Vero cells. 290,000 compounds, 9.2% hits. inhibition, % at 38.7 µM. Vero cells, Shiga toxin protein synthesis inhibition reporter; in the data active means inhibition mostly above about 28%, no sharp cut-off; inactive means mostly below about 43%; further: 0% is about no effect
SARS PLpro yeast: inhibitors of SARS-CoV papain-like protease in yeast | S. cerevisiae expressing SARS-CoV PLpro, growth rescue | 330,000 compounds, 0.19% hits | Potency, µM (series often up to 32.9 µM), for the others: at the top dose activity, positive = growth rescue, most hits filed as activators; calls by dose curve; further: potency means the concentration at half of the fitted maximal effect; 0% is about no effect; nearly all actives have a fitted effect of over 55% in size
Cycloheximide cs: counter-screen hit for Shiga toxin inhibitors, cycloheximide | max response, % | cell reporter, cycloheximide protein synthesis inhibition counterscreen | 300,000 compounds, 12% hits; in the data active means max response mostly above about 13%, no sharp cut-off; inactive means mostly below about 14%; further: read at 38.3 µM for the half of the compounds with a filed dose; 0% is about no effect
Pf growth 96h: P. falciparum growth inhibition at 96 hours; 320,000 compounds, 6.9% hits; AID 504834; P. falciparum luciferase reporter growth, 96 h; Potency, µM (doses to about 28.7 µM), for the others: at the highest dose activity change, negative = inhibition, actives largely listed as inhibitors; further: potency means the concentration at half of the fitted maximal effect; on the % scale 0 is the no-effect control and ±100 the full control effect
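Luminescence readout: decreased luciferase signal marks inhibited growth of reporter-expressing P. falciparum in infected red cells (2% hematocrit, 0.05% parasitemia final), exposed to compound two generations (96 h, 37 C, 5% CO2).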
Pf growth 48h: P. falciparum growth inhibition at 48 hours (one generation); AID 504832; Potency, µM (doses to about 28.7 µM), without a hit: top-dose activity change, negative = inhibition, hits mostly inhibitors; 310,000 compounds, 5.9% hits; P. falciparum luciferase growth in erythrocytes, 48 h; further: potency means the concentration at half of the fitted maximal effect; on the % scale 0 is the no-effect control and ±100 the full control effect
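Parasite viability was followed by luminescence of a genomically integrated firefly luciferase. Cultures held 0.1% parasitemia at 2% hematocrit (final), incubated under 5% CO2 at 37 C.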
The depositor's hits bear a star; [ ] = dose if it differs, or a comment. The list is not random: actives were taken first. Their share in the collection is about 19%. Unless noted, the call rests on the fitted dose curve; in most records, active means well fitted curve in the direction sought with a large enough effect; inconclusive means small, poorly fitted or top-dose-only effect, or another doubt; inactive means no such curve, though single readings can be large; an effect the other way counts as inactive or inconclusive.

How did COCCCNC(=O)c1cccc2c(-c3ccnn3C)coc12 do in these assays?
AMA1 RON2 block: 10%

Results for CN(C)c1ccc(/C=N/NC(=O)c2ccc(NC(=O)c3ccccc3)cc2)cc1 ?
AMA1 RON2 block: -14%; Shiga toxin inh: 6; SARS PLpro yeast: 2%; Cycloheximide cs: 12; Pf growth 96h: 0%; Pf growth 48h: -22%

Results for Cc1ccc(/C=C/C(=O)c2cc(Br)ccc2OC(=O)c2ccco2)cc1 ?
AMA1 RON2 block: -16%; Shiga toxin inh: 49*; SARS PLpro yeast: -8%; Cycloheximide cs: 24*; Pf growth 96h: inconclusive; Pf growth 48h: 13µM*

What do the screens show for `CCCOc1ccc(CCC(=O)N/N=C/c2ccc([N+](=O)[O-])o2)cc1`?
AMA1 RON2 block: 51%; Shiga toxin inh: 32; SARS PLpro yeast: -3%; Cycloheximide cs: 3; Pf growth 96h: 12µM*; Pf growth 48h: inconclusive

How did S=c1[nH]nc(-c2ccco2)n1/N=C/C(Cl)=C/c1ccccc1 do in these assays?
AMA1 RON2 block: 49%; Shiga toxin inh: 73*; SARS PLpro yeast: -2%; Cycloheximide cs: 53*; Pf growth 96h: 65%; Pf growth 48h: 5.2µM*

Results for Cn1nnc(NCc2cc(Br)ccc2OCc2ccccc2F)n1 ?
AMA1 RON2 block: 6%; Shiga toxin inh: -15; SARS PLpro yeast: -3%; Cycloheximide cs: -5; Pf growth 96h: -9%; Pf growth 48h: inconclusive

What do the screens show for `CCOC(=O)N1CCN(CCC(=O)c2ccc(Br)cc2)CC1`?
AMA1 RON2 block: -1%; Shiga toxin inh: 33; SARS PLpro yeast: -12%; Cycloheximide cs: 9; Pf growth 96h: inconclusive; Pf growth 48h: 7%

How did CC(C)c1oc(=O)cc2c1[C@@H](O)[C@H]1OC(=O)[C@@]3(C)C[C@@H](O)[C@@H](O)[C@@]2(C)C13 (stereo partly drawn) do in these assays?
AMA1 RON2 block: 1%; Shiga toxin inh: -22; SARS PLpro yeast: 4%; Cycloheximide cs: -7; Pf growth 96h: 1µM*; Pf growth 48h: 1.5µM*

Results for COc1ccc(CCN(C)C(=O)c2cc(S(=O)(=O)N3CCCCCC3)ccc2OC)cc1OC ?
AMA1 RON2 block: 72%; SARS PLpro yeast: -3%; Pf growth 96h: inconclusive; Pf growth 48h: inconclusive

Results for COC(=O)CCCC1=CC2=CC(=O)C(C)(OC(=O)c3cccs3)C(=O)C2=CN1CCc1c[nH]c2ccccc12 (stereo not drawn) ?
AMA1 RON2 block: -8%; Shiga toxin inh: 1; SARS PLpro yeast: 0%; Cycloheximide cs: -2; Pf growth 96h: 10µM*; Pf growth 48h: 8.3µM*

Results for O=C(COC(=O)c1cc([N+](=O)[O-])ccc1N1CCOCC1)NCCc1ccccc1 ?
AMA1 RON2 block: 13%; Shiga toxin inh: -6; SARS PLpro yeast: 2%; Cycloheximide cs: -1; Pf growth 96h: 2%; Pf growth 48h: 50%

Results for COc1ccc(C(=O)N2CCN(c3ccccn3)CC2)cc1[N+](=O)[O-] ?
AMA1 RON2 block: -4%; Shiga toxin inh: 23; SARS PLpro yeast: 0%; Cycloheximide cs: -5; Pf growth 96h: inconclusive; Pf growth 48h: -3%

How did Cc1ccccc1CN1CCN(C(=O)c2cccc3ccccc23)CC1 do in these assays?
AMA1 RON2 block: 25µM*; Shiga toxin inh: -17; SARS PLpro yeast: 2%; Cycloheximide cs: -2; Pf growth 96h: 0%; Pf growth 48h: 12µM*

How did COc1cccc(-c2c[nH]c(=O)[nH]c2=O)c1 do in these assays?
AMA1 RON2 block: inconclusive; Shiga toxin inh: -2; SARS PLpro yeast: 1%; Cycloheximide cs: -3; Pf growth 96h: 0%; Pf growth 48h: 19%

What do the screens show for `CCOC(=O)C(C)Sc1nc(=O)n2ccccc2n1` (stereo not drawn)?
AMA1 RON2 block: -2%; Shiga toxin inh: -1; SARS PLpro yeast: 1%; Cycloheximide cs: -2; Pf growth 96h: inconclusive; Pf growth 48h: -5%

Results for CCCC(=O)C1=C(O)C(C(=O)OC)C(C)(C)CC1=Nc1cccc([N+](=O)[O-])c1 (stereo not drawn) ?
AMA1 RON2 block: 21%; SARS PLpro yeast: 2%; Cycloheximide cs: 1; Pf growth 96h: -29%; Pf growth 48h: inconclusive

How did COc1ccccc1/C=C/C=N\N1CCN(Cc2ccccc2Cl)CC1 do in these assays?
AMA1 RON2 block: 20µM*; Shiga toxin inh: 6; SARS PLpro yeast: -8%; Cycloheximide cs: 3; Pf growth 96h: 19%; Pf growth 48h: inconclusive

How did CC(=O)Nc1ccc(NC(=S)NC(=O)C2CCCC2)cc1 do in these assays?
AMA1 RON2 block: 9%; Shiga toxin inh: -13; SARS PLpro yeast: 3%; Cycloheximide cs: 14; Pf growth 96h: 0%; Pf growth 48h: -29%

What do the screens show for `Cc1cc(C)c2c(N=NN3CCOCC3)[nH]nc2n1`?
AMA1 RON2 block: 9%[2.32 µM]; Shiga toxin inh: -1; SARS PLpro yeast: -72%; Cycloheximide cs: 2; Pf growth 96h: 4.7µM*; Pf growth 48h: 7%

How did COc1ccc(NC(=O)Nc2nc(C)cc(C)n2)c(OC)c1 do in these assays?
AMA1 RON2 block: 8%; Shiga toxin inh: -5; SARS PLpro yeast: -1%; Cycloheximide cs: 1; Pf growth 96h: 50%; Pf growth 48h: 51%

How did CCCOc1ccc(NC(=O)C2CC(=O)N/C(=N/N=C(C)/C=C/c3ccc(N(C)C)cc3)S2)cc1 (stereo not drawn) do in these assays?
AMA1 RON2 block: 6%; Shiga toxin inh: 82*; SARS PLpro yeast: -12%; Cycloheximide cs: 40*; Pf growth 96h: inconclusive; Pf growth 48h: 46%

What do the screens show for `Cc1ccc(-n2c(N)c(C(=O)Nc3c(C)n(C)n(-c4ccccc4)c3=O)c3nc4ccccc4nc32)cc1`?
AMA1 RON2 block: -13%; Shiga toxin inh: -8; SARS PLpro yeast: 5%; Cycloheximide cs: -3; Pf growth 96h: inconclusive; Pf growth 48h: 9.3µM*

What do the screens show for `C/C(CC(=O)NCc1ccco1)=N\NC(=O)C(c1ccccc1)c1ccccc1`?
AMA1 RON2 block: -2%; Shiga toxin inh: -3; SARS PLpro yeast: 2%; Cycloheximide cs: -5; Pf growth 96h: 16%; Pf growth 48h: 1%

How did O=C(N/N=C/c1ccc(OCc2ccccc2)cc1)c1ccncc1 do in these assays?
AMA1 RON2 block: 27%; Shiga toxin inh: 81; SARS PLpro yeast: -1%; Cycloheximide cs: 13*; Pf growth 96h: inconclusive; Pf growth 48h: 3%

What do the screens show for `COc1ccc(Nc2c3c(nc4ccccc24)CCCC3)cc1OC`?
AMA1 RON2 block: -18%; Shiga toxin inh: -3; SARS PLpro yeast: 7%; Cycloheximide cs: -7; Pf growth 96h: 1%; Pf growth 48h: -18%

How did Cc1cc(Nc2ccccc2)nn1C(=O)c1ccccc1 do in these assays?
AMA1 RON2 block: 12%; Shiga toxin inh: 8; SARS PLpro yeast: -29%; Cycloheximide cs: 1; Pf growth 96h: 9.3µM*

How did Cc1cc(C)cc(Nc2ccc(C(=O)O)cc2N)c1 do in these assays?
AMA1 RON2 block: -3%; Shiga toxin inh: 48*; SARS PLpro yeast: 17%; Cycloheximide cs: 52*; Pf growth 96h: 14%; Pf growth 48h: 51%

What do the screens show for `CCCc1nc2oc3ccccc3c(=O)c2c(=O)n1-c1ccccc1`?
AMA1 RON2 block: 12%; Shiga toxin inh: 55*; SARS PLpro yeast: -4%; Cycloheximide cs: 33*; Pf growth 96h: 314%; Pf growth 48h: 81%
